According to PubChem BioAssay:

experiment: compounds binding Alexa647 anti-His antibody – biochemical, small-molecule microarray, 635 nm fluorescence, artefact control for SMM control protein annotation, primary screen (AID 1128); details: higher = more signal;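 further: score merges feature fluorescence with signal-to-noise for each printed compound spot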

SMILES	composite z-score
CCN1C(=O)[C@@H]2[C@H]3C(=CC[C@@H]2C1=O)C1(OCCCO1)[C@H]1O[C@H]1[C@H]3O	0.841
CCOC(=O)[C@H](Cc1ccccc1)NC(=O)CCC1CC(OC(=O)NCCc2ccc(F)cc2)CC2(CCCC(COC(=O)NCCc3ccccc3OC)O2)O1 (stereo partly specified)	0.949
CCOC(=O)NN=C1C[C@@H](O)[C@@H](O)[C@@H]2[C@@H]3C(=O)N(c4cccc(Oc5ccccc5)c4)C(=O)[C@@H]3CC[C@H]12	0.141
CCCCC#C[C@@H]1C=C[C@H](Oc2ccc(C(=O)OC)cc2)[C@@H](COC(=O)OCC)O1	0.516
CCCNC(=O)OC[C@H]1O[C@H](CCON=C(C)CCN2CCc3nc(CC)c(CC)cc3C2)C=C[C@@H]1Oc1ccc(OC)cc1	0.869
CCC1=NOC(CCC2CC(OC(=O)NCc3cccc4c3OCO4)CC3(CCCC(COC(=O)NCCc4ccccc4OC)O3)O2)C1 (stereo unspecified)	0.0887
CO[C@@H]1COC(=O)CC=C[C@H](C)[C@H](OC)COC(=O)[C@H](C)NC(=O)CC=C[C@H]1C	-0.347
C#CCCCON=C1C[C@@H](O)[C@@H](O)[C@@H]2[C@@H]3C(=O)N(C(C)(C)C)C(=O)[C@@H]3CC[C@H]12	0.0217
CCOC(=O)[C@H](Cc1ccccc1)NC(=O)CCC1CC(OC(=O)NCc2ccc3c(c2)OCO3)CC2(CCCC(COC(=O)NCCC(C)C)O2)O1 (stereo partly specified)	0.408
COC(=O)CC=C[C@@H](C)[C@@H](C=NO[C@H](C)c1cn([C@H](CO)Cc2ccccc2)nn1)NS(=O)(=O)c1ccc(C)cc1	2.47
CCN1C(=O)[C@H]2[C@H]3[C@H](O)[C@H](O)CC(=O)[C@@H]3CC[C@H]2C1=O	0.562
